The record followed here is PubChem BioAssay (NCI).

This is part of a sample that, as a whole, favours compounds with a hit. Of some 83,000 tested, about 20% had one in any assay.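 Values shown are percent growth following 48 h exposure of cells in 96-well plates to a single concentration of compound; below 10 was considered active.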 A number with no mark means an inactive call. Calls of active or inactive are those of the source.

Assay in all cases: NCI-60 one-dose screen, 48 h (100 = growth as untreated, 0 = no growth, -100 = all killed)
In one experiment the test system is NCI-H23 lung. The settings on record: 10 µM unless noted.
The subject of a further experiment is NCI-H226 lung. The settings on record: 10 µM unless noted.
Another experiment relates to NCI-H322M lung. The settings on record: 10 µM unless noted.
For the next experiment, the system named is HOP-62 NSCLC. The settings on record: 10 µM unless noted.
Another experiment deals with NCI-H460 lung. The settings on record: 10 µM unless noted.
For a further experiment, the system named is HOP-92 NSCLC. The settings on record: 10 µM.
For a further experiment, the system named is NCI-H522 lung. The settings on record: 10 µM unless noted.
A further experiment has as its system A549/ATCC NSCLC. The note with it: 10 µM unless noted.
The next experiment concerns 786-0 renal. The note with it: 10 µM unless noted.
The subject of the next experiment is COLO 205 colon. The note with it: 10 µM unless noted.
For a further experiment, the system named is DU-145 prostate. The settings on record: 10 µM unless noted.
The next experiment concerns K-562 leukemia. The settings on record: 10 µM unless noted.
Another experiment deals with MALME-3M melanoma. The settings on record: 10 µM unless noted.
The next experiment has as its system MDA-MB-231 breast. The settings on record: 10 µM unless noted.
The next experiment deals with RXF 393 renal. The note with it: 10 µM unless noted.
Another experiment relates to SF-268 CNS. The settings on record: 10 µM unless noted.
In another experiment the test system is SF-295 CNS. The settings on record: 10 µM unless noted.
For a further experiment, the system named is SF-539 CNS. The settings on record: 10 µM unless noted.
The test system of the next experiment is UACC-257 melanoma. The settings on record: 10 µM unless noted.

For the compound `Cc1ccc(-c2cc3nc(C(Cl)Cl)nc(-c4cccs4)n3n2)cc1`, the growth with NCI-H23 lung was 83.9%; in the experiment with NCI-H226 lung it was 87.3%; in the experiment on NCI-H322M lung, 38.6%; in the experiment on HOP-62 NSCLC it was 54.1%; with NCI-H460 lung it was 3.91% (active); with HOP-92 NSCLC, 80%. Further, the growth in the experiment on NCI-H522 lung was 97.9%; in the experiment on A549/ATCC NSCLC, 67.9%; in the experiment on 786-0 renal, 100%; with COLO 205 colon it was 43.7%; in the experiment on DU-145 prostate, 3.22% (active); with K-562 leukemia, 93.2%. Moreover, the growth with MALME-3M melanoma was 71.7%; with MDA-MB-231 breast, 41.6%; with RXF 393 renal, 40.5%; in the experiment on SF-268 CNS, 82.2%; in the experiment with SF-295 CNS, 32.8%; in the experiment with SF-539 CNS, 68.5%. Also, in the experiment with UACC-257 melanoma, the growth is 106%.

On to `NC(=O)c1c(NC(=O)c2ccccc2C(F)(F)F)sc2c1CCC(=O)C2`, for which the growth in the experiment with NCI-H23 lung is 4.77% (active); in the experiment on NCI-H226 lung it was 37.9%; with NCI-H322M lung, 105%; with HOP-62 NSCLC, 93.4%; in the experiment with NCI-H460 lung it was 58.4%; with HOP-92 NSCLC, -9.74% (active). Besides, the growth in the experiment on NCI-H522 lung was -1.13% (active); in the experiment on A549/ATCC NSCLC, 94%; in the experiment with 786-0 renal it was 37.5%; with COLO 205 colon, 38.3%; in the experiment on DU-145 prostate it was 81.2%; in the experiment with K-562 leukemia it was 11.7%. For the same compound, the growth is 15% in the experiment on MALME-3M melanoma; 16.2% with MDA-MB-231 breast; 41.7% in the experiment with RXF 393 renal; 24.6% in the experiment with SF-268 CNS; 73% with SF-295 CNS; 5.83% (active) in the experiment on SF-539 CNS. In addition, the growth in the experiment with UACC-257 melanoma was 10.6%.

With `O=C(/C=C/c1ccc(F)cc1)c1ccc(O)cc1`, the growth with NCI-H23 lung was 95.6%; in the experiment on NCI-H226 lung, 105%; with NCI-H322M lung it was 121%; in the experiment with HOP-62 NSCLC, 107%; with NCI-H460 lung, 103%; in the experiment with HOP-92 NSCLC, 109%. Besides, the growth in the experiment on NCI-H522 lung is 90.1%; in the experiment with A549/ATCC NSCLC, 92.2%; in the experiment on 786-0 renal, 95.2%; in the experiment on COLO 205 colon, 112%; in the experiment with DU-145 prostate, 95.5%; in the experiment with K-562 leukemia it was 58.7%. Further, the growth with MALME-3M melanoma was 118%; in the experiment with MDA-MB-231 breast, 100%; with RXF 393 renal, 105%; with SF-268 CNS it was 101%; in the experiment with SF-295 CNS, 104%; in the experiment with SF-539 CNS, 93.7%. The growth with UACC-257 melanoma is 95.5%.

Turning to `Brc1ccccc1/C=N/Nc1nc(N/N=C/c2ccccc2Br)nc(N2CCOCC2)n1`, the growth is 105% in the experiment on NCI-H23 lung; 95.1% in the experiment on NCI-H226 lung; 96.8% in the experiment with NCI-H322M lung; 108% with HOP-62 NSCLC; 103% in the experiment on NCI-H460 lung; 112% in the experiment with HOP-92 NSCLC. Moreover, the growth in the experiment with NCI-H522 lung was 86.6%; in the experiment with A549/ATCC NSCLC, 97.1%; in the experiment with 786-0 renal, 61.3%; with COLO 205 colon, 86.1%; in the experiment with DU-145 prostate, 98.3%; in the experiment with K-562 leukemia it was 94.1%. Besides, the growth in the experiment on MALME-3M melanoma was 143%; in the experiment with MDA-MB-231 breast it was 103%; in the experiment with RXF 393 renal, 69.6%; in the experiment on SF-268 CNS, 102%; in the experiment on SF-295 CNS it was 85.5%; in the experiment on SF-539 CNS it was 105%. Also, the growth with UACC-257 melanoma was 104%.

For `Cc1ccc(-c2cc3nc(C(Cl)Cl)nc(-c4ccco4)n3n2)cc1`, the growth was 59.8% with NCI-H23 lung; 87% in the experiment with NCI-H226 lung; 2.67% (active) in the experiment on NCI-H322M lung; -12.3% (active) in the experiment on HOP-62 NSCLC; -21.6% (active) in the experiment with NCI-H460 lung; -0.128% (active) in the experiment on HOP-92 NSCLC. In addition, the growth with NCI-H522 lung is 94.5%; in the experiment on A549/ATCC NSCLC it was 2.51% (active); in the experiment on 786-0 renal it was 59.5%; with COLO 205 colon, -39.4% (active); with DU-145 prostate it was -24.3% (active); in the experiment on K-562 leukemia, 55.5%. In addition, the growth in the experiment with MALME-3M melanoma was 93.3%; with MDA-MB-231 breast it was -21.7% (active); in the experiment with RXF 393 renal, -46.1% (active); in the experiment on SF-268 CNS, 20.5%; with SF-295 CNS, -4.81% (active); in the experiment with SF-539 CNS, -32.6% (active). In addition, the growth in the experiment on UACC-257 melanoma is 57%.

Consider `NC(=O)c1c(NC(=O)c2ccc(F)cc2F)sc2c1CCC(=O)C2`, for which the growth in the experiment on NCI-H23 lung is 18.5%; with NCI-H226 lung it was 88%; in the experiment with NCI-H322M lung, 99.8%; with HOP-62 NSCLC, 104%; in the experiment with NCI-H460 lung, 109%; in the experiment with HOP-92 NSCLC it was 66.1%. The growth in the experiment on NCI-H522 lung was 10.2%; in the experiment with A549/ATCC NSCLC, 106%; in the experiment on 786-0 renal, 83.4%; in the experiment with COLO 205 colon it was 98.7%; in the experiment with DU-145 prostate it was 101%; with K-562 leukemia it was 15.8%. The growth was 63.8% in the experiment on MALME-3M melanoma; 39.2% in the experiment on MDA-MB-231 breast; 85.1% with RXF 393 renal; 34.7% in the experiment on SF-268 CNS; 99.7% in the experiment on SF-295 CNS; 16.3% in the experiment on SF-539 CNS. The growth in the experiment with UACC-257 melanoma is 81.8%.

Regarding `COc1cc(OC)c(/C=C/S(=O)(=O)Cc2ccc(OC)c(NC(=O)CCC(=O)NO)c2)c(OC)c1`, the growth with NCI-H23 lung was 16.6%; with NCI-H226 lung it was 27.2%; in the experiment on NCI-H322M lung, 47.8%; in the experiment on HOP-62 NSCLC, 25.3%; in the experiment on NCI-H460 lung, 6.85% (active); in the experiment on HOP-92 NSCLC, 63.5%. The growth with NCI-H522 lung is -6.54% (active); with A549/ATCC NSCLC, 24.6%; in the experiment on 786-0 renal it was 28.5%; with COLO 205 colon, -53.6% (active); with DU-145 prostate it was 14.4%; with K-562 leukemia it was 12.6%. Moreover, the growth was 64.1% with MALME-3M melanoma; 26% with MDA-MB-231 breast; 6.03% (active) in the experiment on RXF 393 renal; 30.4% with SF-268 CNS; 8.21% (active) in the experiment with SF-295 CNS; -4.79% (active) in the experiment with SF-539 CNS. Further, the growth with UACC-257 melanoma was 59.5%.

For the compound `Clc1cccc(/C=N/Nc2nc(N/N=C/c3cccc(Cl)c3Cl)nc(N3CCCCC3)n2)c1Cl`, the growth is 99.7% in the experiment on NCI-H23 lung; 97.5% in the experiment with NCI-H226 lung; 90% with NCI-H322M lung; 98.2% in the experiment on HOP-62 NSCLC; 33.8% in the experiment with NCI-H460 lung; 86.2% in the experiment on HOP-92 NSCLC. The growth with NCI-H522 lung is 76.6%; with A549/ATCC NSCLC, 55.6%; in the experiment with 786-0 renal, 102%; with COLO 205 colon, 90.3%; with DU-145 prostate, 73.4%; in the experiment on K-562 leukemia, 78.1%. Besides, the growth is 92.5% with MALME-3M melanoma; 84.2% in the experiment on MDA-MB-231 breast; 112% in the experiment on RXF 393 renal; 86.4% with SF-268 CNS; 92.7% in the experiment on SF-295 CNS; 84.3% with SF-539 CNS. Moreover, in the experiment with UACC-257 melanoma, the growth is 100%.
